These results are taken from PubChem BioAssay (Tox21).

The structures appear in SMILES notation. Values joined by “and” are separate entries in the source; they are usually repeats but may differ in a detail not shown here. Equal values may be shown once. Inconclusive results are not listed. More than one record can exist for a structure, and the calls need not agree. Active and inactive are the calls of the source. Unless noted, calls come from the whole dose curve.

Test [1] can be described thus: qHTS assay to identify small molecule antagonists of the vitamin D receptor (VDR) signaling pathway - cell viability counter screen (AID 743225; active = well fitted curve in the direction sought with a large enough effect in the repeat runs; an effect the other way counts as inactive or inconclusive; note: nearly all actives have a fitted effect of over 50% in size; note: potency is the fitted concentration of half-maximal effect). In a few lines:
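Read-out: CellTiter-Glo luminescence measured 30 min after reagent addition at room temperature. Cells were VDR-bla HEK 293T exposed 16 h at 37C, 5% CO2, to compound with 3 nM final calcitriol agonist.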
On the technique in general: qHTS replaces the single test concentration by a dilution series.

A short description of test [2]: qHTS assay to identify small molecule agonists of the NFkB signaling pathway - cell viability counter screen (AID 1159515). Note: series mostly up to about 61 µM; nearly all actives have a fitted effect of over 55% in size. Summed up: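 NFkB-bla ME-180 cells, 2,000/well, were plated overnight at 37 C, 5% CO2, then exposed to compounds in DMSO for 5 hr. After the bla FRET read, CellTiter-Glo was added to the same wells; luminescence was read after 30 min at room temperature.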

Test [3] in a line: qHTS assay to identify small molecule agonists of the endoplasmic reticulum stress response signaling pathway (AID 1159516; active = well fitted activation curve with a large enough effect in the signal ratio in the repeat runs, not every such curve was filed as active; the % refers to the signal ratio). Summed up:
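CellSensor ESRE-bla HeLa cells, carrying a beta-lactamase reporter driven by the ER stress response element, were plated overnight and exposed to compounds for 5 hr at 37 C. Reporter activity was read as FRET substrate fluorescence after 2 hr at room temperature.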

A short description of test [4]: qHTS assay to identify small molecule agonists of the endoplasmic reticulum stress response signaling pathway - cell viability counter screen (AID 1159517). Note: nearly all actives have a fitted effect of over 50% in size. Note: potency is the fitted concentration of half-maximal effect. Summed up:
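Counter-screen wells were identical to the reporter wells. Cells were plated at 1,500 per well and dosed for 5 hr, then read for luminescence 30 min after CellTiter-Glo addition.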

Test [5] in a line: qHTS assay to identify small molecule antagonists of the retinoid-related orphan receptor gamma (ROR-gamma) signaling pathway - cell viability counter screen (AID 1159520; active = well fitted curve in the direction sought with a large enough effect in the repeat runs; an effect the other way counts as inactive or inconclusive; note: nearly all actives have a fitted effect of over 50% in size; note: potency is the fitted concentration of half-maximal effect). In a few lines: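 Tet-on ROR gamma CHO cells were given compounds for 2 hr, then doxycycline hyclate at 1 uM final, and incubated 16 hr at 37 C. Viability was measured as ATP content by CellTiter-Glo luminescence.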

Test [6] deals with Nuclear receptor ROR-gamma (Homo sapiens) (UniProt P51449). The test is described as follows: qHTS assay to identify small molecule antagonists of the retinoid-related orphan receptor gamma (ROR-gamma) signaling pathway (AID 1159521; active = well fitted curve in the direction sought with a large enough effect in the repeat runs; an effect the other way counts as inactive or inconclusive; note: nearly all actives have a fitted effect of over 50% in size; note: potency is the fitted concentration of half-maximal effect). Summed up: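 CHO Tet-on RORγ, RORE-luc reporter. Cpd 2 h pre-incubation, then dox hyclate 1 uM final, 16 h, 37 C/5% CO2. ONE-Glo luminescence; decrease = antagonist.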

The nature of test [7]: qHTS assay to identify small molecule agonists of the AP-1 signaling pathway - cell viability counter screen (AID 1159525). Note: nearly all actives have a fitted effect of over 55% in size. Note: potency is the fitted concentration of half-maximal effect. Summed up:
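AP-1-bla ME-180 cells in Opti-MEM with 0.5% dialyzed FBS, compound exposure 5 h at 37 C in 15-point titration. Viability read in the same wells as ATP content by CellTiter-Glo luminescence, normalised to tetra-n-octylammonium bromide and DMSO controls.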

Test [8] in a line: qHTS assay to identify small molecule agonists of the AP-1 signaling pathway (AID 1159526).
For test [9], the target named is Retinoic acid receptor RXR-alpha (Homo sapiens) (UniProt P19793). The test is described as follows: qHTS assay to identify small molecule agonists of the RXR signaling pathway (AID 1159527). Note: nearly all actives have a fitted effect of over 35% in size. Note: potency is the fitted concentration of half-maximal effect. Summed up:
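Read-out: beta-lactamase FRET ratio (405 nm excitation, 460 and 530 nm emission) after 2 hr substrate loading at room temperature. Cells were RXR-alpha-UAS-bla HEK 293T treated with compounds for 16 hr in 2% charcoal-stripped FBS medium.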

The nature of test [10]: qHTS assay to identify small molecule agonists of the RXR signaling pathway - cell viability counter screen (AID 1159529; active = well fitted curve in the direction sought with a large enough effect in the repeat runs; an effect the other way counts as inactive or inconclusive; note: nearly all actives have a fitted effect of over 50% in size; note: potency is the fitted concentration of half-maximal effect). In a few lines: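 HEK 293T RXRa-bla cells, 2% CS-FBS; 5 h settle; cpd 16 h 37 C, 5% CO2; CellTiter-Glo 30 min RT, luminescence. Tetraoctyl ammonium bromide as positive control.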

Chain of Retinoic acid receptor RXR-alpha (Homo sapiens) (P19793 whole entry, looked up): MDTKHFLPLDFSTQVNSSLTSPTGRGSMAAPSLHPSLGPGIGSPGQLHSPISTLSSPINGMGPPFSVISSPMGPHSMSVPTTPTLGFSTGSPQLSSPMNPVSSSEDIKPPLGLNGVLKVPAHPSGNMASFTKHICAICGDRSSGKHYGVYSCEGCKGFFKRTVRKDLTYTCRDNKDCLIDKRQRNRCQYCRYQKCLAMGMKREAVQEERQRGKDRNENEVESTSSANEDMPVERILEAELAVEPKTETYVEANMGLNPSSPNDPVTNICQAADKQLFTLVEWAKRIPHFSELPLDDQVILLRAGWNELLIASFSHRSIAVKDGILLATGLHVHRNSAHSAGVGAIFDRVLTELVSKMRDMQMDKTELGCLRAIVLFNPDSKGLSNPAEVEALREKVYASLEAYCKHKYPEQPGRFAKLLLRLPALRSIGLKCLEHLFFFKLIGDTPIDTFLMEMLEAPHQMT

For the compound `CC(C)CCOCc1ccccc1`, the Potency entry in [1], in test [2], in test [4], in test [5], in [6] and in test [7] was “inactive” each time. Moreover, the Potency result in [8], in test [9] and in test [10] was “inactive” in each case. For the same compound, the compound was classed as inactive in [3].

On to `NCCCCCC(=O)O`, for which the Potency entry in test [1], in test [2], in [4], in [5], in test [6] and in [7] was “inactive” throughout. Moreover, the Potency entry in test [8], in test [9] and in test [10] was “inactive” each time. In test [3], the outcome was inactive.

On to `C[N+]1([O-])CCOCC1`, for which the Potency result in test [1], in [2], in [4], in test [5], in test [6] and in [7] was “inactive” throughout. Further, the Potency entry in [8], in test [9] and in test [10] was “inactive” throughout. The compound was called inactive in test [3].

As to `CC(=O)OCC1=C(C(=O)O)N2C(=O)[C@@H](NC(=O)Cc3cccs3)[C@H]2SC1`, the Potency result in test [1], in test [2], in test [4], in test [5], in [6] and in test [7] was “inactive” throughout. The Potency entry in test [8], in test [9] and in test [10] was “inactive” each time. Further, in test [3], the compound was classed as inactive.

In the case of `COc1ccc(COC(C)=O)cc1`, the Potency result in test [1], in test [2], in test [4], in test [5], in [6] and in test [7] was “inactive” in each case. Moreover, the Potency result in [8], in test [9] and in [10] was “inactive” each time. Further, the compound was called inactive in test [3].

`NNCCc1ccccc1`: the Potency entry in test [1], in test [2], in test [4], in [5], in test [6] and in [7] was “inactive” in each case. Besides, the Potency result in test [8], in [9] and in [10] was “inactive” in each case. For the same compound, the call in test [3] was inactive.

Turning to `[Cl][In]([Cl])[Cl]`, the Potency result in [1], in test [2], in [4], in test [5], in test [6] and in test [7] was “inactive” each time. Further, the Potency result in test [8], in [9] and in test [10] was “inactive” in each case. In test [3], the outcome was inactive.

Regarding `CCCC(=O)c1ccccc1`, the Potency result in test [1], in test [2], in test [4], in test [5], in test [6] and in test [7] was “inactive” throughout. Further, the Potency entry in test [8], in test [9] and in test [10] was “inactive” throughout. The result in test [3] was inactive.

As for `CC(C(O)c1ccc(O)cc1)N1CCC(Cc2ccccc2)CC1` (centres undefined), the Potency result in test [1], in test [2], in [4], in [5], in [6] and in [7] was “inactive” each time. The Potency result in [8], in test [9] and in test [10] was “inactive” in each case. Moreover, in [3], the outcome was inactive.

For `O=C(O)c1cc(Cl)cc(Cl)c1`, the Potency result in [1], in [2], in test [4], in [5], in test [6] and in test [7] was “inactive” in each case. Besides, the Potency entry in test [8], in [9] and in test [10] was “inactive” in each case. The result in [3] was inactive.

Take `CCN1CCCC1CNC(=O)c1cc(S(=O)(=O)CC)c(N)cc1OC` (centres undefined): the Potency entry in test [1], in test [2], in [4], in test [5], in test [6] and in test [7] was “inactive” each time. In addition, the Potency entry in [8], in test [9] and in [10] was “inactive” in each case. Further, the compound was classed as inactive in test [3].

Regarding `CCC(C)(Oc1ccc(C2(c3ccc(OC(C)(CC)C(=O)O)cc3)CCCCC2)cc1)C(=O)O` (centres undefined), the Potency result in test [1], in [2], in test [4], in test [5], in test [6] and in test [7] was “inactive” each time. The Potency result in [8], in test [9] and in test [10] was “inactive” in each case. Besides, the outcome in test [3] was inactive.

For the compound `CCC(CO)(CO)COCC(CC)(CO)CO`, the Potency result in test [1], in test [2], in [4], in test [5], in [6] and in test [7] was “inactive” in each case. Moreover, the Potency entry in test [8], in test [9] and in test [10] was “inactive” throughout. The compound was classed as inactive in test [3].

As for `CC(C)(O)CCC(C)(C)O`, the Potency result in test [1], in test [2], in test [4], in test [5], in test [6] and in [7] was “inactive” each time. In addition, the Potency entry in test [8], in test [9] and in [10] was “inactive” each time. Besides, the outcome in test [3] was inactive.

As for `C=C(C)C(=O)O`, the Potency result in [1], in test [2], in test [4], in test [5], in test [6] and in test [7] was “inactive” each time. Further, the Potency entry in test [8], in test [9] and in test [10] was “inactive” throughout. The call in test [3] was inactive.

Regarding `COc1cc(C(=S)N2CCOCC2)ccc1O`, the Potency entry in [1], in test [2], in test [4], in [5], in test [6] and in test [7] was “inactive” each time. Besides, the Potency entry in test [8] and in [9] was “inactive” throughout. In addition, in [3], the compound was called inactive.

Regarding `CCCCOCCOC(=O)c1ccccc1C(=O)OCCOCCCC`, the Potency entry in [1], in [2], in test [4], in test [5], in test [6] and in test [7] was “inactive” in each case. In addition, the Potency result in test [9] was “inactive”. The result in test [3] was inactive. Moreover, the Potency in test [10] is 38.1 µM (active) and inactive.

Take `CCOc1ccccc1C(N)=O`: the Potency result in [1], in [2], in test [4], in [5], in test [6] and in test [7] was “inactive” in each case. The Potency result in [8] and in [9] was “inactive” throughout. Also, the compound was called inactive in test [3].

Consider `COc1nc(C)nc(Cl)c1NC1=NCCN1`, for which the Potency result in [1], in test [2], in [4], in [5], in test [6] and in test [8] was “inactive” in each case. Further, the Potency entry in test [9] is “inactive”. In [3], the compound was called inactive.

As to `CC(=O)Nc1ccc(C(=O)CCl)cc1`, the Potency entry in test [1], in test [2], in test [8] and in [10] was “inactive” in each case. Further, the call in test [3] was inactive. The Potency entry in [4] is “inactive and 27.5 µM (active)”; in [5] it was “inactive and 13.7 µM (active)”; in test [6], “inactive and 13.7 µM (active)”; in [9], 11 µM (active).

As to `CN(C)c1ccc2nc3ccc(=[N+](C)C)cc-3sc2c1`, the Potency result in test [1] was “inactive and 21.9 µM (active)”; in test [5], 16.6 µM (active) and 13.7 µM (active); in [6], “inactive and 34.4 µM (active)”; in test [7] it was 16.7 µM (active) and 43.6 µM (active). In addition, the Potency result in [2] and in [4] was “inactive” each time. The result in [3] was inactive.

For the compound `CC(N)=O`, the Potency entry in [1], in test [2], in test [4], in [5], in [6] and in test [7] was “inactive” in each case. The Potency entry in [8] and in [9] was “inactive” each time. Moreover, the call in test [3] was inactive.

`CCC[C@H](N[C@@H](C)C(=O)N1[C@H](C(=O)O)C[C@@H]2CCCC[C@@H]21)C(=O)OCC`: the Potency entry in [1], in test [2], in test [4], in test [5], in [6] and in test [8] was “inactive” in each case. The Potency result in test [9] and in test [10] was “inactive” throughout. Besides, the outcome in test [3] was inactive.
